In all, about 2,100 compounds went through this assay and about 650 (31%) were called active. Another 16% or so got no clear call; they are omitted. This is one part of the list. Values without a mark were called inactive. Calls follow the shape of the dose curve; as a rule, active = well fitted inhibition curve with a large enough effect; inconclusive = small, poorly fitted or top-dose-only effect; inactive = flat fitted curve, though single readings scatter.
Test: qHTS for inhibitors of Vif-A3G interactions: Cherry picks; also: nearly all actives have a fitted effect of over 80% in size; as to activity, negative = fluorescence increase: % of control where 0% means no effect
Settings: HeLa A3G-eYFP + Vif (tagged APOBEC3G with the HIV-1 protein that degrades it), 24 h; Potency: eYFP fluorescence increase; series mostly up to 36.9 µM; activity, negative = fluorescence increase: at the top concentration
How it was run: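 HeLa cells stably expressing A3G-eYFP and Vif, cultured overnight then exposed to compounds at several concentrations for 24 hours at 37 C, 5% CO2; cellular yellow fluorescence (488 nm ex, 500-530 nm em) imaged on Acumen, MG132 positive control.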
Potency is read from the fitted curve at half-maximal effect.

SMILES	activity, negative = fluorescence increase	Potency
COc1cccc(C(=O)Nc2sc3c(c2C#N)CCN(C(C)=O)C3)c1	-8.68%	
CCOC(=O)c1ccc(N=Nc2c(C)c(C#N)c(O)[nH]c2=O)cc1	-10.2% [at 46.1 µM]	
Cc1nc(CSc2nsc(/C=C/N(C)C)c2C#N)cs1	-3.04%	
Cc1ccc(/C=C/c2ccc(N(C)C)cc2)[n+](C)c1		14 µM (active)
COC(=O)Cn1c(C)c(/C=C/c2cc[n+](C)cc2)c2ccccc21		13 µM (active)
CSCC[C@H](NC(=O)[C@H](Cc1ccccc1)n1c(=O)[nH]c2ccccc2c1=O)C(=O)N1CCC[C@@H]1C(=O)O	-4.21%	
O=C1CSC(=S)N1Cc1cccnc1		16.4 µM (active)
COc1cc2c3nnc(-c4ccc(F)cc4)c-3cn(Cc3ccc(C)cc3)c2cc1OC		5.59 µM (active)
CCN(CC)c1ccc(NC(=O)c2ccc(=O)[nH]c2)cc1S(=O)(=O)Nc1ccc(OC)cc1	-8.67%	
C/C(=N\NC(=O)C(C)n1nc(C)c([N+](=O)[O-])c1C)c1ccccc1O (stereo unspecified)	-0.134% [at 46.1 µM]	
O=C(N/N=C/c1ccc2c(c1)OCO2)c1cc(-c2ccncc2)nc2ccccc12	-7.14%	
O=[N+]([O-])c1ccc(N/N=C/c2c[nH]c3ccccc23)c(S(=O)(=O)Nc2ccc(Cl)cc2)c1		18.4 µM (active)
CC(/C=N/NC(=O)c1cccc(F)c1)=C\c1ccccc1	-11.1%	
COc1ccccc1N=C(C)C1=C(O)CC(c2ccccc2)CC1=O (stereo unspecified)	-7.64%	
CCc1c(C)nc(SCC(=O)c2cccs2)c(C#N)c1C	-25.4%	
CCCN1CCC(=NNc2ccc(S(=O)(=O)N3CCOCC3)cc2[N+](=O)[O-])CC1	1.28%	
CCOC(=O)N1CCC(Nc2nc3ccccc3nc2NS(=O)(=O)c2ccc(Cl)cc2)CC1	0.827% [at 46.1 µM]	
COc1ccccc1Nc1nnc(SCC2CCCCO2)s1 (stereo unspecified)	-0.68%	
O=C(COC(=O)c1ccc(NS(=O)(=O)c2cccs2)cc1)NCc1ccco1	-2.14%	
CCOC(=O)c1c(C)nc2sc(C(=O)Nc3ccc(OC)cc3)c(N)c2c1-c1ccc(OC)cc1	4.85%	
COc1ccc2c(c1)c1nc3ccccc3nc1n2CC(=O)OC(C)C		3.66 µM (active)
CC(=O)c1cccc(-c2ccnc3c2CC(C(=O)Nc2ccc4c(c2)OCO4)O3)c1 (stereo unspecified)	-0.931%	
COc1ccc2oc(-c3ccccc3[N+](=O)[O-])cc(=O)c2c1	-8.58%	
COC(=O)c1ccc(Oc2cc(C)nc(SC)n2)cc1	-10.7%	
O=[N+]([O-])c1ccccc1SNc1ccccc1	-7.17%	
COc1cccc(OCc2nc3ncc(Br)cc3[nH]2)c1	-5.34%	
